For 40 compounds, growth inhibition results are on record in PubChem BioAssay (NCI).

Compounds without any hit were thinned out: in the full panel of roughly 79,000, 15% have a hit. Unmarked numbers belong to inactive results. Cut-off read from the data, not from the text of the source: active = growth inhibition above about 70%; inactive = the rest.

The assay can be described thus: NCI Yeast Anticancer Drug Screen. Data for the bub3 strain (AID 167). The settings on record: S. cerevisiae bub3 mutant strain, at 50.0 µM, hits give high values. The procedure, abridged:
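Growth of a checkpoint-deficient yeast mutant is measured after compound exposure. Values represent inhibition relative to vehicle.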
Regarding `CC(=O)c1c(P(=O)(OC(C)C)OC(C)C)nn(-c2ccc([N+](=O)[O-])cc2)c1C`, the growth inhibition is 14.2%.

Take `COc1ccc(C2(C)OCCCC2([NH-])C[NH-])cc1.[Cl][Pt+2][Cl]` (stereo not given): the growth inhibition was -0.4%.

Turning to `O=C1C2CCCCC2C(=O)N1O` (stereo not given), the growth inhibition was 1.45%.

`c1ccc2c3c(ccc2c1)CCC3`: the growth inhibition was -25.4%.

Take `Cc1cccc(OS(=O)(=O)c2ccccc2)c1`: the growth inhibition is -6.65%.

For `O=C1OCC(CN2CCC(n3c(=O)[nH]c4ccccc43)CC2)=C1c1ccccc1`, the growth inhibition is -10.6%.

With `O=C(O)/C=C\c1ccc(OC(=O)c2ccccc2)cc1`, the growth inhibition was -4.95%.

For `C=CCC1=C(C)C[C@@H]2CCC(=O)C=C12`, the growth inhibition is -13%.

For the compound `O=c1c2cc3c(cc2[nH]c2ncccc12)OCO3`, the growth inhibition was -2.55%.

`NC(CCCC(N)C(=O)c1ccccc1)C(=O)c1ccccc1` (stereo not given): the growth inhibition is -11.3%.

As to `CC(=O)NC1=C(C)C(=O)c2c(nc3n2CCC3OC(=O)c2ccccc2)C1=N` (stereo not given), the growth inhibition is 26.9%.

Take `COC(=O)C1(C(=O)OC)OC(c2ccc(OC)cc2)[C@H]2C(=O)N(C)C(=O)[C@H]21` (stereo not given in full): the growth inhibition is 10.2%.

As for `CCOC(=O)c1ccc(N=Cc2cccs2)cc1`, the growth inhibition is 0%.

`CSc1nc(NN)c([N+](=O)[O-])c(SC)n1`: the growth inhibition is -14.5%.

For the compound `COC(=O)c1ccc(OCc2ccc3nc(OC)c(OC)nc3c2)cc1`, the growth inhibition is -28.9%.

Consider `O=S(=O)(CCl)Nc1ccncc1`, for which the growth inhibition is 3.1%.

For the compound `CCOC(=O)c1ccc(NC(=O)Oc2ccc(SC)cc2)cc1`, the growth inhibition is 23.4%.

For the compound `CC(=O)Nc1ccc2c(=O)cc[nH]c2n1`, the growth inhibition is -2.95%.

Turning to `C=C(Cl)C(C)(Cl)CCC(Cl)C(C)(C)Cl` (stereo not given), the growth inhibition is 32.2%.

Regarding `COC(=O)c1[nH]c(=O)[nH]c(=S)c1N`, the growth inhibition is -17.8%.

On to `CCC/C=N/NC(=O)CCCCCCCCCCCCCCCCC`, for which the growth inhibition is 7.7%.

Consider `O=[N+]([O-])c1ccccc1-c1ccccc1CO`, for which the growth inhibition was -18.4%.

Take `CC[Si](C)(C)COC(N)=O`: the growth inhibition was -4.15%.

`CCCCCCCCCCC(CCCCCCCCCC)C1CCCC1`: the growth inhibition is -12.8%.

As for `C[N+](C)(C)Cc1ccc2ccccc2c1CC(O)(c1ccccc1)c1ccccc1`, the growth inhibition was 1.95%.

In the case of `CC/C=C/CC(=O)NCc1ccc(O)c(OC)c1`, the growth inhibition is -2.9%.

Consider `COc1ccc(S(=O)(=O)N/N=C\c2cc(I)cc(I)c2O)cc1`, for which the growth inhibition was -1.8%.

Take `CCC(=C(c1ccc(OCc2ccccc2)cc1)c1ccc(OCc2ccccc2)cc1)c1ccc(OC)cc1`: the growth inhibition was -20.8%.

Regarding `O=C1/C(=N\N(C(=O)c2ccccc2)c2ccccc2)c2cccc3cccc1c23`, the growth inhibition is 24.9%.

For the compound `CC(=O)Nc1ccc2oc(=O)[nH]c(=O)c2c1`, the growth inhibition is -18.6%.

Take `[Cl][Pt+2][Cl].[NH-]CC(O)c1ccc2oc3ccccc3c2c1.[NH-]CC(O)c1ccc2oc3ccccc3c2c1` (stereo not given): the growth inhibition is 7.35%.

For `Cc1cc(N(CCCOS(C)(=O)=O)CCCOS(C)(=O)=O)ccc1C=Nc1cc(Cl)c(O)c(Cl)c1`, the growth inhibition was 34.7%.

Regarding `CCOCCOC(=O)c1ccc(C(N)=NC)cc1`, the growth inhibition was 6.05%.

For the compound `Cn1c(=O)c2c3ccccc3c(C(=O)c3ccccc3)n2c2ccccc21`, the growth inhibition was -1.25%.

As for `Nc1nc(Cl)cc(Oc2ccc(Cl)cc2)n1`, the growth inhibition was 17%.

Consider `CCCNC(=O)c1cccc(-c2cccc(C(=O)NCCC)c2)c1`, for which the growth inhibition was 25.4%.

Consider `O=C(NC1CCCCC1)/C(=C\c1ccc(/C=C(/NC(=O)c2ccccc2)C(=O)NC2CCCCC2)cc1)NC(=O)c1ccccc1`, for which the growth inhibition was -22.6%.

For `CC(=O)OCC1COC(C2CC=CCC2C)O1` (stereo not given), the growth inhibition is 13.6%.

Turning to `CC(C)(C)Nc1ccc([N+](=O)[O-])cc1[N+](=O)[O-]`, the growth inhibition is 25.2%.

As for `CNc1ccc(OC)cc1`, the growth inhibition was 7.35%.
